Records with an inconclusive call do not appear. The source made the active and inactive calls. The call rests on the fitted dose curve; in most records, active means well fitted inhibition curve with a large enough effect in the repeat runs; inconclusive means weak or mixed curves; inactive means no such curve, though single readings can be large or run the other way.
Experiment: qHTS assay to identify small molecule antagonists of the thyroid receptor (TR) signaling pathway (AID 743065); further: nearly all actives have a fitted effect of over 55% in size
Details: GH3.TRE-Luc, T3-stimulated luciferase inhibition, 23.5 h; series mostly up to 70.3 µM; activity, negative = inhibition: at the top concentration
Text: U.S. Tox21 Program National Center for Advancing Translational Sciences [NCATS] NIH Chemical Genomics Center [NCGC] U.S. Environmental Protection Agency [EPA] National Institutes of Environmental Health Sciences [NIEHS] National Toxicology Program [NTP] U.S. Food and Drug Administration [FDA] Tox21 Assay Overview: Thyroid receptor (TR), a nuclear hormone receptor, plays an important role in development, proliferation, differentiation, metabolism, brain function, and cardiovascular system. […] To profile the Tox21 10K compound library in TR signaling, a cell-based GH3-TRE-Luc assay (GH3.TRE-Luc cell line, developed by the laboratory of Dr. Albertinka J. Murk, Wageningen University) was used to measure the inhibition of TR. GH3 (rat pituitary tumor) cells stably expressing a TR activity sensor consisting of two TR response elements and a luciferase reporter gene.
Tox21 Assay Protocol Summary: GH3.TRE-Luc cells were dispensed at 1500 cells/4 uL/well into 1536-well white solid bottom plates using a Multidrop Combi dispenser (Thermo Fisher Scientific Inc., Waltham, MA). After the assay plates were incubated at 37 C for 4 hours, 23 nL of library compound or DMSO controls was transferred to the assay plates by a pintool station (Kalypsys, San Diego, CA), followed by addition of 1 ul of T3 (1 nM, final concentration in the wells) to stimulate TR transactivation. The assay plates were incubated at 37 C for 23.5 h, and then 1 uL of CellTiter-Fluor reagent (Promega, Madision, WI) of measuring cytotoxicity was added to each well using a Bioraptr Flying Reagent Dispenser (FRD) workstation (Beckman Coulter, Indianapolis, IN, USA). The plates were incubated at 37 C and 5% CO2 for additional 30 min, and fluorescence intensity was measured by a ViewLux plate reader (PerkinElmer, Shelton, CT). For measuring luciferase reporter gene activity, 4 uL of ONE-Glo Luciferase Assay reagent (Promega) was added to each well using a Bioraptr FRD (Beckman Coulter), followed by 30 min incubation at room temperature. The luminescence intensity of plates was recorded by a ViewLux plate reader (PerkinElmer, Shelton, CT).
On the % scale 0 is the no-effect control and ±100 the full control effect; potency means the concentration at half of the fitted maximal effect.

Row | Compound | activity, negative = inhibition | Potency
1 | CC(C)C[C@@H](NC(=O)[C@@H](O)[C@H](N)Cc1ccccc1)C(=O)O | 7.14% (inactive) | –
2 | CC(=O)OCC1=C(C(=O)O)N2C(=O)[C@@H](NC(=O)Cc3ccccc3)[C@H]2SC1 | 4.67% (inactive) | –
3 | OCC1(CO)COC(C(Cl)(Cl)Cl)OC1 | 21% (inactive) | –
4 | O=C1c2ccccc2CN2C(=O)c3ccccc3CN12 | 0.807% (inactive) | –
5 | Cc1cc(CC(C)CC(C)(C)C)n(O)c(=O)c1 (stereo not given) (tested in a mixture with another compound) | – | 21.1 µM (active)
6 | COc1cccc2c1[C@@H]1CN(CCCCn3c(=O)[nH]c4c(sc5ncc(-c6ccccc6)nc54)c3=O)C[C@@H]1CO2 | – | 10.6 µM (active)
7 | NC[C@@H]1CC[C@@H](N)[C@@H](O[C@H]2[C@H](O)[C@@H](O[C@H]3O[C@H](CO)[C@@H](O)[C@H](N)[C@H]3O)[C@H](N)C[C@@H]2N)O1 | 12.2% (inactive) | –
8 | C[C@H]1O[C@@H](O[C@H]2CC[C@@]3(C)[C@H](CC[C@@H]4[C@@H]3C[C@@H](O)[C@]3(C)[C@@H](C5=CC(=O)OC5)CC[C@]43O)C2)C[C@H](O)[C@@H]1O[C@H]1C[C@H](O)[C@H](O[C@H]2C[C@H](O)[C@H](O[C@@H]3O[C@H](CO)[C@@H](O)[C@H](O)[C@H]3O)[C@@H](C)O2)[C@@H](C)O1 | 7.42% (inactive) | –
9 | C=CCN1C(=O)C(CC(C)C)NC1=S (stereo not given) | – | inactive
10 | OCCCNc1ccccc1 | 2.96% (inactive) | –
11 | CN1C(C(=O)Nc2ccccn2)C(=O)c2sc(Cl)cc2S1(=O)=O (stereo not given) | -17% (inactive) | –
12 | NCC[C@H](O)C(=O)N[C@@H]1C[C@H](N)[C@@H](O[C@H]2O[C@H](CN)CC[C@H]2N)[C@H](O)[C@H]1O[C@H]1O[C@H](CO)[C@@H](O)[C@H](N)[C@H]1O | 0% (inactive) | –
13 | CCOC(=O)[C@H](CCc1ccccc1)N[C@@H](C)C(=O)N1[C@H](C(=O)O)C[C@H]2CCCC[C@@H]21 | – | inactive
14 | c1ccc2occc2c1 | 22% (inactive) | –
15 | CCC[C@@H]1C[C@@H](C(=O)N[C@@H]([C@H]2O[C@H](SC)[C@H](OP(=O)(O)O)[C@@H](O)[C@H]2O)[C@H](C)Cl)N(C)C1 | – | inactive
16 | CC(=O)Oc1cc(C(F)(F)F)ccc1C(=O)O | 1.38% [at 32.5 µM] (inactive) | –
17 | CCCCCCCCCCCCCCCCC(C(=O)O)C(O)(CC(=O)O)C(=O)O (stereo not given) | – | 26.6 µM (active)
18 | CC(=O)O[C@H]1C[C@@H]2CC[C@@H]3[C@H](CC[C@@]4(C)[C@H]3C[C@H]([N+]3(C)CCCCC3)[C@@H]4OC(C)=O)[C@@]2(C)C[C@@H]1[N+]1(C)CCCCC1 | 0.848% (inactive) | –
19 | CCC(C)(C)c1ccc(CC(C)CN2C[C@@H](C)O[C@@H](C)C2)cc1 (stereo not given in full) | – | 11.9 µM (active)
20 | COc1ccc(/C=N/NC(=O)c2ccncc2)c(C(=O)O)c1OC | 7.96% (inactive) | –

Row | Compound | activity, negative = inhibition | Potency
21 | O=C(O)c1ccc(NC2OC[C@@H](O)[C@H](O)[C@H]2O)cc1 (stereo not given in full) | -2.72% (inactive) | –
22 | COc1c(Br)cc(Br)c(C)c1Br | 11.5% (inactive) | –
23 | Cc1c(O)c(=O)ccn1C | 4.4% (inactive) | –
24 | COc1ccc(/C=C/C(=O)Nc2ccccc2C(=O)O)cc1OC | – | 4.73 µM (active)
25 | O=C1OC(O)C(C(Cl)Cl)=C1Cl (stereo not given) | – | 22.4 µM (active)
26 | CC1(C)S[C@@H]2[C@H](N3C(=O)C(c4ccccc4)NC3(C)C)C(=O)N2[C@H]1C(=O)O (stereo not given in full) | 8.25% (inactive) | –
27 | C=CC(N)CCC(=O)O (stereo not given) | 12.6% (inactive) | –
28 | CC1CCCC(C)N1NC(=O)c1ccc(Cl)c(S(N)(=O)=O)c1 (stereo not given) | -0.081% [at 32.5 µM] (inactive) | –
29 | CC1(C)C[C@@H]1C(=O)N/C(=C\CCCCSC[C@H](N)C(=O)O)C(=O)O | – | inactive
30 | N[C@H](CO)C(=O)O | 14.2% (inactive) | –
31 | CCOC(=O)Cc1ccc(-c2ccccc2)cc1 | 2.1% (inactive) | –
32 | CS(=O)(=O)c1ccc([C@@H](O)[C@@H](COC(=O)CN)NC(=O)C(Cl)Cl)cc1 | 0.368% (inactive) | –
33 | CN[C@H](CC(C)C)C(=O)N[C@H]1C(=O)N[C@@H](CC(N)=O)C(=O)N[C@H]2C(=O)N[C@H]3C(=O)N[C@H](C(=O)N[C@@H](C(=O)O)c4cc(O)cc(O)c4-c4cc3ccc4O)[C@H](O)c3ccc(c(Cl)c3)Oc3cc2cc(c3O[C@@H]2O[C@H](CO)[C@@H](O)[C@H](O)[C@H]2O[C@H]2C[C@](C)(N)C(O)[C@H](C)O2)Oc2ccc(cc2Cl)[C@H]1O (stereo not given in full) | – | inactive
34 | O=C(CCN1CCC(c2ccccc2)C1)c1ccc2c(c1)OCCO2 (stereo not given) | – | 26.6 µM (active)
35 | C=C1[C@@H]2CC[C@@H](C2)C1(C)C | 12% (inactive) | –
36 | CCC(NC(C)C)C(O)c1ccc(O)c(O)c1 (stereo not given) | -13.4% (inactive) | –
37 | O=C1c2ccccc2C(=O)C1c1ccc(F)cc1 | 6.69% (inactive) | –
38 | COc1cc(NS(C)(=O)=O)ccc1Nc1c2ccccc2nc2ccccc12 | – | 0.596 µM (active)
39 | COc1ccc2ccccc2c1 | 14.8% (inactive) | –
40 | NC[C@H]1O[C@H](O[C@H]2[C@H](O)[C@@H](O[C@H]3O[C@H](CO)[C@@H](O)[C@H](N)[C@H]3O)[C@H](N)C[C@@H]2N)[C@H](N)C[C@@H]1O | 2.17% [at 32.5 µM] (inactive) | –

From PubChem BioAssay (Tox21)
